hDAT+cocaine = human DAT dopamine uptake with cocaine, either direction | LLC-PK1 hDAT cells, [14C]-dopamine uptake with cocaine IC80; actives deviate in either direction | 110,000 compounds, 1.3% hits | Q01959 | B-score at 10 µM | AID 449768;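 active = Z score or B-score, a plate-position-corrected score, falls beyond the plate's 99.7% confidence bounds, in either direction; inactive = both scores lie inside the 99.7% bounds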;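 note: scored against the spread of the other compound wells on the same plate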
PostGolgi yeast = growth inhibition of a yeast mutant, post-Golgi transport screen | AID 739 | 98,000 compounds, 0.9% hits | post-Golgi transport phenotypic cell assay | inhibition, % at 10 µM;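 note: yeast cells grown in 1536-well plates; yeast grown about 18 h at 30C before absorbance read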
Cav32 inh = human Cav3.2 channel inhibition, primary screen; O95180; Cav3.2-expressing cells, Fluo-4 calcium fluorescence FDSS; stronger effect = lower value; B-score at 10 µM; 100,000 compounds, 4% hits; AID 449739;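 active = single-dose well whose peak fluorescence ratio is a statistical outlier from its plate by either plate-standardised score or position-corrected B-score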
PLAP activator = activates human placental alkaline phosphatase | activation fold at 20 µM | purified PLAP enzyme, luminescent substrate read-out; stronger effect = higher value | P05187 | 96,000 compounds, 1.2% hits; in the data active = activation fold above about 2
Target sequence (P05187 whole entry, looked up): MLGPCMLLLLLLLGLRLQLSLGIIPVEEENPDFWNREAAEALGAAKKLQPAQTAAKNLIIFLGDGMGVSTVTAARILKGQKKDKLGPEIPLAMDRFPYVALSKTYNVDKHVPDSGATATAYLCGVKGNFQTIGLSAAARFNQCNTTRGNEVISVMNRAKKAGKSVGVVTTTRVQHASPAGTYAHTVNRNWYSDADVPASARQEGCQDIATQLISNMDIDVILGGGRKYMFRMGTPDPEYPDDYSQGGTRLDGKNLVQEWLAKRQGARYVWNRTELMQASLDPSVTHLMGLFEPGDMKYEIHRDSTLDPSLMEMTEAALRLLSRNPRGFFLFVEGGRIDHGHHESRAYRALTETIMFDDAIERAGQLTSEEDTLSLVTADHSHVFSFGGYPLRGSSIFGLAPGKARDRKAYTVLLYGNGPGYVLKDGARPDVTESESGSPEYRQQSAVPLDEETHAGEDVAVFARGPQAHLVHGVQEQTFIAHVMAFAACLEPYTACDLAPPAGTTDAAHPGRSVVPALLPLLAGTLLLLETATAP
PostGolgi ctrl = inhibits growth of the yeast control strain; efflux-deficient yeast background strain, growth absorbance A615, 16 h; inhibition, % at 10 µM; 98,000 compounds, 5% hits
* hit, by the source's call; x = no result shown. In the library only some 9.6% were active in any assay of this set; here they are far more common. Cut-off read from the data, not from the text of the source, unless noted: active = inhibition above about 30%; inactive = the rest.

SMILES | hDAT+cocaine | PostGolgi yeast | Cav32 inh | PLAP activator | PostGolgi ctrl
Cc1nc2cccc(C(=O)NCc3ccccc3)c2o1 | -0.27 | 13 | 0.66 | 1 | 3
CC1Cc2ccccc2N1C(=O)Cn1nnc(-c2ccccc2NC(=O)C2CCC2)n1 (stereo not given) | x | 4 | -2.1 | x | 32*
C=C(C)c1sc(-c2ccc(Cl)cc2)nc1C | -0.57 | x | 0.96 | x | x
CCCCOC(=O)Nc1cc(OC)c(Cl)cc1OC | 1.3 | 5 | -2.5* | 1.2 | 7
Cc1nn2c(N3CCOCC3)c3c(nc2c1-c1ccccc1)CCCC3 | 1.6 | 1 | 2.7 | 1.5 | 79*
O=C(Cc1cccs1)Nc1ccc(Cl)cc1 | 0.78 | 2 | -0.93 | 0.9 | 4
C=CCOC(=O)C1=C[C@@H](c2coc3ccccc3c2=O)C[C@@H](OCCCCO)O1 | 2.8* | x | 0.75 | x | x
CC(Sc1nnnn1C)C(=O)Nc1ccc(N2CCOCC2)cc1 (stereo not given) | -7.8* | 7 | 1.6 | 1 | -10
CCCCC(=O)c1c(O)c2ccccc2oc1=O | 0.11 | 1 | -1.2 | 1.1 | 3
CCC(C)(C)NC(=O)Cc1ccccc1OC | 0.36 | -6 | 0.038 | 1.1 | 5
CC(C)Cn1cnc2c(c(-c3ccccc3)c(-c3ccccc3)n2Cc2ccco2)c1=N | -0.18 | 83* | -8.3* | 1.7 | 62*
CCOCCCNC(=O)C(NC(=O)c1cnccn1)c1ccc(C)cc1 (stereo not given) | 0.039 | -1 | -1.7 | 1.5 | -9
CCOc1cc(/C=N/N=C(\N)c2nonc2N)cc(Br)c1OCc1cccc2ccccc12 | 0.37 | 17 | 0.13 | 0.8 | -2
Cc1[nH]n(-c2ccccc2)c(=O)c1/C=N/c1ccccn1 | 0.26 | 1 | x | 2.1* | -3
CC(CC(=O)Nc1ccc(Cl)c([N+](=O)[O-])c1)c1ccccc1 (stereo not given) | -0.64 | 5 | -8.7* | 0.8 | 19
CO/N=C(\c1nonc1N)N1CCN(c2ccc([N+](=O)[O-])cc2Cl)CC1 | 0.14 | 0 | x | 1.1 | 32*
Cc1ccc(CNc2oc(-c3ccco3)nc2S(=O)(=O)c2ccccc2)cc1 | 0.49 | x | -4.7* | x | x
Cc1nn(C)c(C)c1CN(C)C(=O)CCCC(=O)O | 0.088 | x | 0.59 | x | x
O=C(NCc1ccco1)c1cc(C(=O)C2CC2)c[nH]1 | -0.45 | 12 | -0.037 | 0.9 | 0
O=c1c2[nH]c3ccc(Br)cc3c2ncn1CCCn1ccnc1 | 0.34 | 33* | 0.045 | 1.1 | 23
CCCCC1CC1C(=O)Nc1ccc(OC)c(OC)c1 (stereo not given) | 0.13 | -10 | -0.61 | 1.2 | 37*
Fc1cccc2sc(Nc3nnc(-c4ccccc4)o3)nc12 | 0.037 | 8 | -5* | x | 13
CCOc1cc(CNc2ccc(N(C)C)cc2)cc(Br)c1OCC(=O)NC(C)(C)C | 0.24 | -14 | -0.77 | 1.3 | 14
O=C(NCCN1CCN(Cc2ccccc2Cl)CC1)Nc1ccccc1 | 0.65 | -18 | -0.41 | 0.8 | 27
COc1cccc(Nc2nc(-c3ccc(O)cc3)cs2)c1 | 0.8 | -1 | -1.8 | 0.9 | 23
SMILES | hDAT+cocaine | PostGolgi yeast | Cav32 inh | PLAP activator | PostGolgi ctrl
CCC(C)(C)n1nnnc1C(c1ccc2ncccc2c1)N1CCN(c2nc3ccccc3s2)CC1 (stereo not given) | 1.4 | -2 | -3.3 | 1.6 | 34*
CC1=C(C(=O)N2CCCCC2)C(c2cccs2)C2=C(CCCC2=O)N1 (stereo not given) | -0.39 | 4 | 0.46 | 1.4 | 7
C=CCN1C(=O)C(CC(=O)Nc2ccccc2)SC1=Nc1ccc(S(N)(=O)=O)cc1 (stereo not given) | -1.1 | 7 | -0.057 | 0.9 | -3
O=C(C1CCCN(S(=O)(=O)Cc2ccccc2)C1)N1CCC(Cc2ccccc2)CC1 (stereo not given) | 1.4 | 5 | -5.5* | 1.9 | 34*
CCNc1nc(N2CCCCC2)nc(-n2nnc(C(=O)OCC)c2C)n1 | 2.8* | -6 | -0.47 | 1.3 | 16
Cc1cc(C)c(S(=O)(=O)c2ccccc2)c(Cl)n1 | -0.72 | 1 | 0.73 | 1.2 | 4
O=C(Nc1ccccc1-c1nnn(CC(=O)N2CCc3ccccc3C2)n1)C1CCC1 | 0.68 | 3 | -1.1 | 0.9 | 6
COc1cccc(NC(=O)c2ccc(CN3CCN(c4ccccc4)CC3)cc2)c1 | 1.6 | 37* | -5.4* | 1.4 | -4
COCCn1nnnc1C(C(C)C)N(Cc1ccccc1)Cc1cc2cc(OC)ccc2[nH]c1=O (stereo not given) | 1.7 | -3 | -4* | 1.8 | -2

From PubChem BioAssay
